Compounds with a hit are over-represented: about 19% of the library has one in this group of screens.
DT40 TDP1 no CPT – qHTS for Inhibitors of human tyrosyl-DNA phosphodiesterase 1 (TDP1): qHTS in cells in absence of CPT. Potency, µM (doses to about 46.2 µM), without a hit: top-dose activity change, negative = growth inhibition, actives largely listed as inhibitors. AID 686978, 2013. DT40 Tdp1-/- hTDP1 cells, no CPT, ATP luminescence, 48 h. 15% of 420,000 active; note: potency is the fitted concentration of half-maximal effect; nearly all actives have a fitted effect of over 55% in size
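Stably hTDP1-transfected Tdp1-null chicken DT40 cells were treated with library compounds minus camptothecin and grown for at least 48 hr at 37 °C, after which cellular ATP was quantified by luminescence.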
IL-1B inflam inh – inflammasome signaling inhibition, IL-1 beta readout. 4.7% of 360,000 active. activity change, % at 57.5 µM. THP-1 LPS/ATP IL-1B secretion, AlphaLISA, 16 h; stronger effect = lower value; in the data active = activity change below about -50%; inconclusive = mostly about -30% to -49%
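Secreted IL-1B measured by AlphaLISA bead assay after 16 h compound exposure of THP-1 cells; compounds (final up to 57.5 uM) added 1 h before LPS (250 ng/mL) and ATP (1.25 mM) stimulation; lower signal means less secretion.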
DT40 TDP1 CPT – DT40-hTDP1 cell growth loss with CPT; Potency, µM (series often up to 46.2 µM), for the others: at the top dose activity change, negative = growth inhibition, actives largely listed as inhibitors; 12% of 420,000 active; chicken DT40 Tdp1-/-;hTDP1 cells + 20 nM CPT, ATP luminescence, 48 h; note: potency is the fitted concentration of half-maximal effect; nearly all actives have a fitted effect of over 55% in size
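Chicken DT40 Tdp1-/- cells complemented with human TDP1, 400 cells/well, exposed to compounds plus 20 nM camptothecin for at least 48 h at 37 C; viability read as ATP content by CellTiter-Glo luminescence.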
HT1080 IDH1KD tx – HT-1080 IDH1 knockdown cell toxicity (counter line); 2% of 360,000 active; Potency, µM (series often up to 46.1 µM), inactives show top-dose activity, negative = toxicity, hits mostly cytotoxic; HT-1080 IDH1 knockdown viability, ATP luminescence, 48 h;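 note: potency is the fitted concentration of half-maximal effect; 0% = DMSO wells and -100% = cell-free medium wells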
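HT-1080-IDH1KD cells (IDH1 knocked down), 750/well in RPMI with 5% FBS, treated with compound 48 h at 37 degrees C. Viability by CellTiter-Glo luminescence, normalised to DMSO and no-cell wells; concentration-response curves classed.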
HT1080NT lethal – kills 2HG-producing HT-1080-NT fibrosarcoma cells | HT-1080-NT fibrosarcoma viability, CellTiter-Glo ATP luminescence, 48 h | 1.6% of 360,000 active | Potency, µM (doses to about 46.1 µM), without a hit: at the highest dose activity, negative = less viability, hits mostly cytotoxic;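 note: NT is the 2HG producing partner of a matched IDH1 knockdown line; potency is the fitted concentration of half-maximal effect; 0% = DMSO-treated cells and -100% = media-only wells without cells; nearly all actives have a fitted effect of over 55% in size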
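HT-1080-NT fibrosarcoma cells (2HG-overproducing), 750 cells/well in RPMI with 5% FBS, dosed after 2 h and incubated 48 h at 37C. CellTiter-Glo luminescence normalized to DMSO and no-cell wells; concentration-response curves fitted and classed.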
An asterisk follows results filed as active; ? = inconclusive; / = no result shown; [ ] = remark or other dose. Unless noted, calls come from the whole dose curve; as a rule, active = well fitted curve in the direction sought with a large enough effect; inconclusive = small, poorly fitted or top-dose-only effect, or another doubt; inactive = no such curve, though single readings can be large; an effect the other way counts as inactive or inconclusive. Unless noted, % is set by controls: 0 for no effect and ±100 for the full control effect.

SMILES	DT40 TDP1 no CPT	IL-1B inflam inh	DT40 TDP1 CPT	HT1080 IDH1KD tx	HT1080NT lethal
COc1ccc(N2C(=O)CC(Sc3nccc(C)n3)C2=O)c(OC)c1 (centres undefined)	?	18	?	4%	9%
COc1ccccc1C(=O)N[C@@H]1c2ccccc2C2(CCN(C(=O)c3ccnn3C)CC2)[C@H]1OC	?	/	-3%[9.04 µM]	/	/
Cc1ccc(S(=O)(=O)Nc2ccc(Nc3nccn4c(-c5cccc(OC(F)(F)F)c5)cnc34)cc2)cc1	12µM*	-26	18µM*	?	18µM*
CSc1cccc(NC(=O)C2CCN(c3ncnc4c3nc3n4CCCCC3)CC2)c1	-56%	/	?	/	/
CCN(CC)CCN(C)C(=O)c1ccc(-c2ccccc2)nc1N(C)C	-17%	/	-2%[9.04 µM]	/	/
Cc1ccc(NC(=O)c2ccc(Cl)cc2Cl)cc1O	-24%	-15	?	-2%	-6%
CC(C)(C)C(=O)c1sc(Nc2ccccc2)nc1N	?	-71*	?	?	-8%
CCOCCCNC(=O)C(c1ccc(C)cc1)N(Cc1ccc2c(c1)OCO2)C(=O)c1ccccc1O (centres undefined)	16µM*	/	23µM*	/	/
COc1cccc(C(O)c2nc(-c3cnn(C)c3)cs2)c1 (centres undefined)	?	42	?	0%	5%
O=C(c1cccnc1)C1CCCN(Cc2ccc3c(c2)CN(C(=O)c2cn4ccccc4n2)CCO3)C1 (centres undefined)	?	/	-3%[9.04 µM]	/	/
COc1ccc(Cl)cc1NC(=O)c1c(NCc2cccnc2)sc2c1CCC(C)C2 (centres undefined)	4.6µM*	/	3.7µM*	/	/
Cc1cc(Cl)ccc1OCC(O)CNCCc1ccc(S(N)(=O)=O)cc1 (centres undefined)	15µM*	-5	?	-12%	-11%
Cc1cc(C(=O)CSc2nncs2)c(C)n1Cc1ccco1	12µM*	11	-17%	-1%	-2%
O=C(c1cc(-c2ccc(Cl)cc2)on1)N(Cc1ccc(F)cc1)Cc1ccco1	21µM*	/	?	/	/
CCSc1ccccc1-c1nc(-c2ccncc2)no1	?	17	-27%	-8%	-4%
CN1CCCN(C(=O)Cc2c(Cl)cccc2Cl)c2nc3ccccc3nc21	-22%	-7	-20%	-17%	-7%
Cc1ccc(C(=O)/C=C/c2ccc3ncccc3c2)cc1	29µM*	-58*	18µM*	-24%	-13%
CCCCCOCC(O)CCC(=O)NN (centres undefined)	-2%	0	-8%	11%	5%
Cc1ccc(C)c(Nc2nc3nonc3nc2N2CCOCC2)c1	-7%	-10	0%	11%	0%
CC1CCN(S(=O)(=O)c2ccc(Cl)cc2Br)CC1	-26%	7	2%	-2%	-1%
Fc1ccc(Nc2nc3ccccc3n3cnnc23)c(F)c1	-21%	/	-1%	/	/
Cc1cccc(-n2cc(CNCCc3nc(C)cc(C)n3)c(-c3cccc(F)c3)n2)c1	4.6µM*	?	12µM*	?	?
CCOc1ccccc1N(CC(=O)Nc1ccccc1F)S(=O)(=O)c1ccccc1	-26%	?	-24%	-11%	-13%
CC(=O)c1c(CC(=O)O)[nH]n(-c2nc3ccccc3s2)c1=O	?	10	?	10µM*	10µM*
CCCOc1ccc(F)cc1-c1cc(C(=O)Nc2ccc(OC)nc2)[nH]n1	18µM*	?	?	-2%	14%
SMILES	DT40 TDP1 no CPT	IL-1B inflam inh	DT40 TDP1 CPT	HT1080 IDH1KD tx	HT1080NT lethal
COc1ccc(-c2cc3nc(C)cc(N4CCN(C(=O)c5ccoc5)CC4)n3n2)cc1	21µM*	?	18µM*	0%	7%
CCCCCC(=O)NC(=S)Nc1ccc2oc(=O)ccc2c1	-6%	69	-3%	-2%	2%
Cc1cccc(NS(=O)(=O)c2ccc3c(c2)OCCO3)c1	-20%	18	-24%	-5%	5%
COC(=O)C(Cc1c[nH]c2ccccc12)N1CCS(=O)(=O)CC1 (centres undefined)	-22%	10	1%	9%	2%
CCOc1ccc(S(=O)(=O)Nc2ccc3oc(C)c(C(=O)OCCOC)c3c2)cc1	1.5µM*	/	1.8µM*	/	/
O=C(N/N=C/c1ccc([N+](=O)[O-])cc1)c1ccc(COc2ccccc2-c2ccccc2)cc1	13µM*	0	?	6%	-6%
COc1cc(OC)cc(C(=O)NC(C)CNc2ccc(Cl)cc2[N+](=O)[O-])c1 (centres undefined)	8.2µM*	-6	?	-2%	-7%
COc1cccc(OC)c1Cn1nnc2c(=O)[nH]c(C3CCN(C(=O)c4ccccc4)CC3)nc21	?	/	-29%	/	/
COc1ccc(CN2C(=O)N(c3ccc(C)cc3)C(=O)C2CC(=O)Nc2ccccc2)cc1OC (centres undefined)	?	/	-27%	/	/
CC(C)(C)OC(=O)C[C@H]1C/C=C\C[C@H](CC(=O)N[C@@H](CO)Cc2ccccc2)C(=O)N[C@H](C(C)(C)C)COC1=O	?	-22	?	0%	2%
O=C(C1CCC(=O)N(C2CCCC2)C1)N1CCN(c2ccccc2Cl)CC1 (centres undefined)	5%	16	-22%	1%	-1%
O=C1Cc2ccccc2C(=O)N1c1ccc(F)cc1Cl	16µM*	-9	?	16%	22%
CCOC(=O)Cn1c(=O)c(C#N)cn(C(C)C)c1=O	5%	32	8%	11%	3%
Cc1ccc(S(=O)(=O)Nc2ccc(N(C)S(=O)(=O)c3ccc(C)cc3)cc2)cc1	?	-28	2%	?	-30%
COC(=O)c1ccc(NC(=O)CN(CCc2ccccc2)S(=O)(=O)c2ccc(OC)cc2)cc1	21µM*	/	?	/	/
CCOC(=O)c1cc2c(ccn2C)n1CC(=O)N(C)C	16%	15	2%	5%	20%
CCOC(=O)c1sc2nc(SCC(=O)N(CC)CC)n(CCCN3CCCC3=O)c(=O)c2c1C	-12%	?	18µM*	-11%	-2%
CCOC(=O)c1sc2c(c1C)c(=O)n(Cc1ccccc1)c(=O)n2CCN(C)C	-24%	-19	?	-21%	-13%
CCN1C(=O)[C@@H]2[C@@H](c3ccc(-c4ccc(OC)cc4)cc3)N3CCCC[C@@]3(C(=O)OC)[C@@H]2C1=O	16µM*	-6	26µM*	-13%	-1%
O=C(CCCOc1ccccc1)Nc1cccc(S(=O)(=O)N2CCOCC2)c1	?	14	-22%	0%	-3%
CC(C)c1ccc(/C=C/C(=O)NC(=S)NN2CCOCC2)cc1	?	-1	?	-5%	-9%
C[C@H]1CN([C@@H](C)CO)C(=O)Cc2cc(NC(=O)CCC(F)(F)F)ccc2O[C@H]1CN(C)S(=O)(=O)c1ccc(F)cc1	6.5µM*	54	7.3µM*	?	12µM*
